From PubChem BioAssay (NCATS)
Results filed as inconclusive are left out. Entries that show only a call come without a potency. Activity calls are given as the source filed them. Unless noted, calls come from the whole dose curve; as a rule, active = well fitted curve in the direction sought with a large enough effect; inconclusive = small, poorly fitted or top-dose-only effect, or another doubt; inactive = no such curve, though single readings can be large; an effect the other way counts as inactive or inconclusive.

Assays:
[1] = AP1 Signaling Pathway (AID 357; active = well fitted curve in either direction with a large enough effect, not every such curve was filed as active;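 note: ME-180 reporter cells stimulated with EGF at its EC50 level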); details: ME-180 AP-1-bla reporter, EGF-induced, beta-lactamase ratio, 5 h; at 7.69 µM (top of the series) unless noted
Summary of the method: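 Titration-series screen for positive or negative modulators of EC50 EGF-induced signaling in ME-180 cells carrying an AP-1-driven beta-lactamase reporter. After 5 hours at 37 degrees Celsius, CCF4 460nm/530nm emission ratio gave %Activity; AC50 values derived.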

[2] = NFAT Signaling Pathway (AID 444; active = well fitted curve in either direction with a large enough effect, not every such curve was filed as active;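 note: carbachol stimulus at about its EC50 of 1 µM final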); details: Jurkat NFAT-bla M1, carbachol, beta-lactamase ratio, 5 h; at 7.69 µM (top of the series) unless noted
Summary of the method: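 Read-out: CCF4 FRET ratio (460 nm/530 nm) after 1 h RT dye loading, used for %activity and AC50 from titration series. Cells: Jurkat NFAT-β-lactamase/M1 line, treated with compound plus 1 uM carbachol for 5 h, 37 °C.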

[3] = Stat Signaling Pathway (AID 446; active = well fitted curve in either direction with a large enough effect, not every such curve was filed as active;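 note: ME-180 cervical cancer cells given 40 pM IL-6 alongside compound; SIE-controlled beta-lactamase reporter measured as 460/530 nm FRET emission ratio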); details: ME-180 (cervical carcinoma) SIE beta-lactamase reporter, IL-6 stimulated, 5 h; at 7.69 µM (top of the series) unless noted
Summary of the method: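 IL-6/STAT signaling read in ME-180 cells via an SIE beta-lactamase reporter. Stimulus was 40 pM IL-6 (its AC50) for 5 hrs, so both activation and inhibition register.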

[4] = target: Cytochrome P450 3A4 (Homo sapiens) (UniProt P08684); assay: qHTS Assay for Inhibitors and Substrates of Cytochrome P450 3A4 (AID 884); details: recombinant CYP3A4, Luciferin-PPXE luminescence; series mostly up to 57.1 µM; note: nearly all actives have a fitted effect of over 50% in size
Cytochrome P450 3A4 (Homo sapiens), sequence (P08684 whole entry, looked up): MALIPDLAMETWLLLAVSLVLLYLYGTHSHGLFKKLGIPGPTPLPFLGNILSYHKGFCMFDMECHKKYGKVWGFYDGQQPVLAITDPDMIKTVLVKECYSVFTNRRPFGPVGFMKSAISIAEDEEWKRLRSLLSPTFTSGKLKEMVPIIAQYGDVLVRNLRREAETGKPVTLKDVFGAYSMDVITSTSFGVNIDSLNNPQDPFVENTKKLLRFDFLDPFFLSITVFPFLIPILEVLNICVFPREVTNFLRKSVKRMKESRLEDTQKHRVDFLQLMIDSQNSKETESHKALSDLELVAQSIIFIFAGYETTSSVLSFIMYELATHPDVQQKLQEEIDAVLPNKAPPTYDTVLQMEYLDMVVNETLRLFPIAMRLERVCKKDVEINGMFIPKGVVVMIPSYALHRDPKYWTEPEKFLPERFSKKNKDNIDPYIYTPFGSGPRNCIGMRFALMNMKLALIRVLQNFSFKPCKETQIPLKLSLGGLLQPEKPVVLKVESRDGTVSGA
Summary of the method: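 20 nM human CYP3A4 with 25 uM Luciferin-PPXE (at KM) in 200 mM KPO4, preincubated 10 min with compound; NADPH regeneration started a 60 min RT reaction. Luciferin detected by luminescence, normalized to 57 uM ketoconazole as full inhibition.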

[5] = S16 Schwann cell viability assay (CellTiter-Glo assay) (AID 624031); details: S16 rat Schwann cells viability, 24 h; series mostly up to 57.5 µM;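 note: native untransfected S16 rat Schwann cells; nearly all actives have a fitted effect of over 70% in size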
Summary of the method: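 Counter-screen for cytotoxicity: parental S16 rat Schwann cells lacking the PMP22 reporters, treated 24 h with compound, viability from cellular ATP by CellTiter-Glo luminescence, normalized to DMSO (0%) and no-cell wells.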

[6] = S16 Schwann cell PMP22 intronic element beta-lactamase assay (AID 624044; calls by dose curve; note: nearly all actives have a fitted effect of over 15% in size); details: S16 rat Schwann cells, PMP22 element beta-lactamase FRET, 24 h; series mostly up to 38.3 µM
Summary of the method: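 Rat S16 Schwann cells with beta-Lac driven by a PMP22 intronic element, compound-treated 24 h at 37 °C. LiveBLAzer FRET B/G read: 460 nm normalized to potassium clavulanate vs DMSO; 535 nm FRET as viability; concentration-effect curves classified.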

[7] = target: Rap guanine nucleotide exchange factor 3 (Homo sapiens) (UniProt O95398); assay: Confirmatory qHTS for agonist of cAMP-regulated guanine nucleotide exchange factor 3 (EPAC1) (AID 1645881); details: EPAC1 Rap1B BODIPY-GDP exchange fluorescence, 100% = cAMP control response; series mostly up to 154 µM;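 note: EPAC1 catalysed release of BODIPY-GDP from Rap1B seen as fluorescence loss; nearly all actives have a fitted effect of over 75% in size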
Rap guanine nucleotide exchange factor 3 (Homo sapiens), sequence (O95398 whole entry, looked up): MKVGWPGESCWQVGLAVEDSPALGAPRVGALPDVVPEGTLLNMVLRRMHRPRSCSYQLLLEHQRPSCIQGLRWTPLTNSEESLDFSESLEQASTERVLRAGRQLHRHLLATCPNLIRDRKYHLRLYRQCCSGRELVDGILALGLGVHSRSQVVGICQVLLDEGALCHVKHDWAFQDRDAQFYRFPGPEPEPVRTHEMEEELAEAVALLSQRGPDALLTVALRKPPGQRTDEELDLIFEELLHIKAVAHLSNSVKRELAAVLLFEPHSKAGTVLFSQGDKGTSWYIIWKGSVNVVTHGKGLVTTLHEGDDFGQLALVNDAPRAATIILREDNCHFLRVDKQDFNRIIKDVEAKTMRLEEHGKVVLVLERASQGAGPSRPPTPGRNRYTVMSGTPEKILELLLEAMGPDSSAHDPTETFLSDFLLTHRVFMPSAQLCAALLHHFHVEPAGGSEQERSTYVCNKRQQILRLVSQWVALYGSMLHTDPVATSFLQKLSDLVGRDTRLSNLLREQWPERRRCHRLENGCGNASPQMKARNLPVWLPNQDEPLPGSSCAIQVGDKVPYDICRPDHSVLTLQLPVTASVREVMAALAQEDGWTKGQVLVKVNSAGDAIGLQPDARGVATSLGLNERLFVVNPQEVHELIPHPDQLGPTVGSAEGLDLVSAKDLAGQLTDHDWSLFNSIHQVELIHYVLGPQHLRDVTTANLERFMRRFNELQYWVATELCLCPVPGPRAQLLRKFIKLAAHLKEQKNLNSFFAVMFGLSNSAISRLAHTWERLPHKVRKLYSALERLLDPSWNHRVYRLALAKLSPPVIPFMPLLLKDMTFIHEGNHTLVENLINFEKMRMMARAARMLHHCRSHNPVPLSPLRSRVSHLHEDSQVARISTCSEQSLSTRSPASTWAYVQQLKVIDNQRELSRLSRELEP

[8] = target: Rap guanine nucleotide exchange factor 4 (Homo sapiens) (UniProt Q8WZA2); assay: Confirmatory qHTS for agonist of cAMP-regulated guanine nucleotide exchange factor 4 (EPAC2) (AID 1645884); details: EPAC2 GEF activity, Rap1B-BODIPY-GDP fluorescence, percent relative to cAMP agonist control; series mostly up to 154 µM;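 note: nucleotide exchange releases bodipy-GDP from Rap1 and this lowers its fluorescence; nearly all actives have a fitted effect of over 65% in size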
Rap guanine nucleotide exchange factor 4 (Homo sapiens), sequence (Q8WZA2 whole entry, looked up): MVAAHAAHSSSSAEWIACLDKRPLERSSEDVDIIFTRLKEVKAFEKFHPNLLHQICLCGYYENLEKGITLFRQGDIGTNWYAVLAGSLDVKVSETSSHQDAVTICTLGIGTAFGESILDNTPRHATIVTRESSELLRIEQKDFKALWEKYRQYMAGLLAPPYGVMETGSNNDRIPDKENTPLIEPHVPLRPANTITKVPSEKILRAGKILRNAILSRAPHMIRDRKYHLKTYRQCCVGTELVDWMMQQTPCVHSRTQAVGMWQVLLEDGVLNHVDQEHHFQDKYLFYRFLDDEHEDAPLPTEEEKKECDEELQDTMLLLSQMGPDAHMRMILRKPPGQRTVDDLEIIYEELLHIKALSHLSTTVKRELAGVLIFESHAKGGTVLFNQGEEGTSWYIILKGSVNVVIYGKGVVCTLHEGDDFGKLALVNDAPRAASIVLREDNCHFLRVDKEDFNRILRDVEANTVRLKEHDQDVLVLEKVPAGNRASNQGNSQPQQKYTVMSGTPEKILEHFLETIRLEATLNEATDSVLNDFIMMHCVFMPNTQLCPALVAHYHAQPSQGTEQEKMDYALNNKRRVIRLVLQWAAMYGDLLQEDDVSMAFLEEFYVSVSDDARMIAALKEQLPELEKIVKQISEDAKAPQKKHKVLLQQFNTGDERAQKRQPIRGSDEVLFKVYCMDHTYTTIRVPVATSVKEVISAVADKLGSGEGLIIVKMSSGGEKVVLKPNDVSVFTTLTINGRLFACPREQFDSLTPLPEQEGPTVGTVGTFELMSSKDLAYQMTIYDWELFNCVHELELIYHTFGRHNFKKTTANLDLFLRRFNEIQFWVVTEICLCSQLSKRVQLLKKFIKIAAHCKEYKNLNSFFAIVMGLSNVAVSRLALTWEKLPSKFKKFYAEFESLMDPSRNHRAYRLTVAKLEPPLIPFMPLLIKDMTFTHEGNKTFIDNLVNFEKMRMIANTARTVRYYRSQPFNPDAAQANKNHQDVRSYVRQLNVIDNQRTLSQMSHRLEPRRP

[9] = target: Rap guanine nucleotide exchange factor 4 (Homo sapiens) (UniProt Q8WZA2); assay: Confirmatory qHTS for antagonist of cAMP-regulated guanine nucleotide exchange factor 4 (EPAC2) (AID 1645885); details: EPAC2 Rap1B-BODIPY-GDP exchange fluorescence, biochemical; series mostly up to 114 µM; note: nearly all actives have a fitted effect of over 25% in size
[10] = target: Rap guanine nucleotide exchange factor 3 (Homo sapiens) (UniProt O95398); assay: Counterscreen qHTS for antagonist of cAMP-regulated guanine nucleotide exchange factor 3 (EPAC1) (AID 1645888); details: Rap1B-BODIPY-GDP nucleotide exchange, fluorescence; series mostly up to 30.8 µM;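 note: fluorescence loss as bound BODIPY-GDP is released from Rap1B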
Summary of the method: (§1)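 Rap1B-BODIPY-GDP 250 nM + GDP 50 uM; cpds 7-pt, final 9.74 nM–152 uM (activator mode) or from 7.32 nM upwards (inhibitor mode); RT; FI 480/540 nm at 5 and 30 min, then ± cAMP, reread.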

[11] = target: Rap guanine nucleotide exchange factor 3 (Homo sapiens) (UniProt O95398); assay: Counterscreen qHTS for agonist of cAMP-regulated guanine nucleotide exchange factor 3 (EPAC1) (AID 1645889); details: EPAC1 Rap1B-BODIPY-GDP exchange, fluorescence; series mostly up to 154 µM; note: nearly all actives have a fitted effect of over 40% in size
Summary of the method: as §1

[12] = qHTS for differential inhibitors of proliferation of Plasmodium falciparum line W2 (AID 1883); details: Potency: Plasmodium falciparum W2 proliferation inhibition; series mostly up to 28.7 µM;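 note: potency is the fitted concentration of half-maximal effect; parasites grown with compound for 72 h before lysis and staining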
[13] = target: ATP-dependent DNA helicase Q1 (Homo sapiens) (UniProt P46063); assay: qHTS Validation Assay for Inhibitors of RecQ-Like Dna Helicase 1 (RECQ1) (AID 2353); details: recombinant RECQ1 helicase DNA unwinding assay; series mostly up to 25.6 µM
ATP-dependent DNA helicase Q1 (Homo sapiens), sequence (P46063 whole entry, looked up): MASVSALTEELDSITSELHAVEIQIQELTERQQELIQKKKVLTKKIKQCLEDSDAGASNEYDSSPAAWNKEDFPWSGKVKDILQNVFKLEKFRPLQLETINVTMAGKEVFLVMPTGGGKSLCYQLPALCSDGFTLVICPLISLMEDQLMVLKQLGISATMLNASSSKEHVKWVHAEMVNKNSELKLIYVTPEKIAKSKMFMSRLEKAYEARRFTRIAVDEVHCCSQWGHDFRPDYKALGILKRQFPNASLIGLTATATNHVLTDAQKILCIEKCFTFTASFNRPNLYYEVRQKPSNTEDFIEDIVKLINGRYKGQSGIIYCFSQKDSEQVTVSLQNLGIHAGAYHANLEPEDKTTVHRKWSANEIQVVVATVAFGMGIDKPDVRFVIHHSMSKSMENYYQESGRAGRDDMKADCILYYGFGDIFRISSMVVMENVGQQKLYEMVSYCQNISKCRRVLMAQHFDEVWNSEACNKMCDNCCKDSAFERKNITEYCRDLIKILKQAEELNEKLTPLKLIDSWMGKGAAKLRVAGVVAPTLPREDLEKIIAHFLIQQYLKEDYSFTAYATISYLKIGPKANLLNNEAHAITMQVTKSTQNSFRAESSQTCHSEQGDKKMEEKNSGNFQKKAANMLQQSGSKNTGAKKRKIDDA
Summary of the method: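 50 nM RECQ1T1 preincubated 15 min with compound in Tris pH 8.0 buffer with MgCl2, DTT, Tween-20 and 2.5 ug/ml poly(dI-dC); started with 200 nM TAMRA/BHQ-2 forked duplex and 2 mM ATP. Unwinding read as fluorescence (525/598 nm), two reads 2 h apart.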

[14] = target: RecQ-like DNA helicase BLM (Homo sapiens) (UniProt P54132); assay: qHTS Validation Assay for Inhibitors of Bloom's syndrome helicase (BLM) (AID 2364); details: BLM helicase DNA unwinding, fluorescence, in vitro; series mostly up to 57.1 µM
Summary of the method: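 Forked 20-bp duplex substrate (200 nM, TAMRA/BHQ-2) plus 2 mM ATP added after 15 min compound preincubation with 50 nM enzyme, pH 8.0, poly(dI-dC) 2.5 ug/ml. Strand separation followed by fluorescence (525/598 nm) over 2 h, normalized to enzyme-free and DMSO controls.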

[15] = Validation screen for small molecules that induce DNA re-replication in MCF 10A normal breast cells (AID 463097); details: MCF 10A cells, DNA re-replication phenotype imaging; series mostly up to 46.1 µM; note: nearly all actives have a fitted effect of over 60% in size
Summary of the method: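 DNA re-replication was detected as a rise in nuclei with elevated Hoechst fluorescence after a 48 hr compound exposure of MCF 10A cells at 37 C.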

[16] = Quantitative high throughput screen for delayed death inhibitors of the malarial parasite plastid, 96 hour incubation (AID 488745); details: Plasmodium falciparum growth; series mostly up to 28.7 µM; note: nearly all actives have a fitted effect of over 70% in size
Summary of the method: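 P. falciparum carrying an integrated firefly luciferase reporter, grown in erythrocytes (2% hematocrit, 0.1% parasitemia final) in RPMI 1640/0.5% Albumax, was exposed to compound for 96 h (two generations) at 37 C, 5% CO2. Luminescence decrease indicated growth inhibition.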

[17] = Quantitative high throughput screen for delayed death inhibitors of the malarial parasite plastid, 48 hour incubation (AID 488752); details: Plasmodium falciparum growth; series mostly up to 28.7 µM; note: nearly all actives have a fitted effect of over 65% in size
Summary of the method: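 Erythrocytes infected with P. falciparum carrying an integrated firefly luciferase reporter (2% hematocrit, 0.1% parasitemia final) were exposed to compounds in RPMI 1640/0.5% Albumax for 48 h at 37 C, 5% CO2. Growth inhibition was scored as reduced luminescence.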

[18] = target: M-phase phosphoprotein 8 (Homo sapiens) (UniProt Q99549); assay: qHTS Validation Assay for Inhibitors for MPP8 Chromodomain Interactions with Methylated Histone Tails (AID 488949); details: AlphaScreen MPP8 binding to H3K9me3 peptide; series mostly up to 114 µM;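 note: AlphaScreen signal from MPP8 chromodomain bound to biotinylated H3K9me3 peptide; top concentration of the series differs between compounds; nearly all actives have a fitted effect of over 55% in size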
Summary of the method: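 Disruption of the preformed MPP8–trimethyl-H3K9 peptide complex (both 50 nM, 30 min, RT) is measured after 30 min compound exposure, using AlphaScreen proximity beads; aurintricarboxylic acid titration serves as plate control.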

[19] = target: Galactokinase (Homo sapiens) (UniProt P51570); assay: qHTS Validation Assay for Inhibitors of Human Galactokinase (GALK) (AID 493189); details: purified human GALK enzyme activity, qHTS 7-point titration; series mostly up to 57.5 µM
Galactokinase (Homo sapiens), sequence (P51570 whole entry, looked up): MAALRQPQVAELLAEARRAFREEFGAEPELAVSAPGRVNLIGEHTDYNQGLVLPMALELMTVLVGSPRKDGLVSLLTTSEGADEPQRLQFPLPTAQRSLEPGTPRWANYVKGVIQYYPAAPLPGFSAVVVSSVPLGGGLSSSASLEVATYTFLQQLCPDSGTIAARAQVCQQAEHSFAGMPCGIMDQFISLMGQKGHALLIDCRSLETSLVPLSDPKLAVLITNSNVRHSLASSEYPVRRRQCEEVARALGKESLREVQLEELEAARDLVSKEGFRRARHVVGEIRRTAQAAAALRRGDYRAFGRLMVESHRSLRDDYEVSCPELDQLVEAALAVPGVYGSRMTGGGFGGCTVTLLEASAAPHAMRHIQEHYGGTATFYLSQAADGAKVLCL
Summary of the method: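 Compounds were pin-transferred into ATP buffer, then GALK-galactose mix was added (final 5 nM enzyme, 100 uM galactose, 35 uM ATP). After 1 h at room temperature, remaining ATP was measured luminescently.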

[20] = target: Voltage-gated inwardly rectifying potassium channel KCNH2 (Homo sapiens) (UniProt Q12809); assay: qHTS Assay for Small Molecule Inhibitors of the Human hERG Channel Activity (AID 588834); details: U2OS BacMam hERG, FluxOR thallium flux fluorescence; series mostly up to 46.1 µM;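 note: top concentration of the series differs between compounds; lower thallium flux fluorescence means stronger hERG block; nearly all actives have a fitted effect of over 50% in size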
Voltage-gated inwardly rectifying potassium channel KCNH2 (Homo sapiens), sequence (Q12809 whole entry, looked up): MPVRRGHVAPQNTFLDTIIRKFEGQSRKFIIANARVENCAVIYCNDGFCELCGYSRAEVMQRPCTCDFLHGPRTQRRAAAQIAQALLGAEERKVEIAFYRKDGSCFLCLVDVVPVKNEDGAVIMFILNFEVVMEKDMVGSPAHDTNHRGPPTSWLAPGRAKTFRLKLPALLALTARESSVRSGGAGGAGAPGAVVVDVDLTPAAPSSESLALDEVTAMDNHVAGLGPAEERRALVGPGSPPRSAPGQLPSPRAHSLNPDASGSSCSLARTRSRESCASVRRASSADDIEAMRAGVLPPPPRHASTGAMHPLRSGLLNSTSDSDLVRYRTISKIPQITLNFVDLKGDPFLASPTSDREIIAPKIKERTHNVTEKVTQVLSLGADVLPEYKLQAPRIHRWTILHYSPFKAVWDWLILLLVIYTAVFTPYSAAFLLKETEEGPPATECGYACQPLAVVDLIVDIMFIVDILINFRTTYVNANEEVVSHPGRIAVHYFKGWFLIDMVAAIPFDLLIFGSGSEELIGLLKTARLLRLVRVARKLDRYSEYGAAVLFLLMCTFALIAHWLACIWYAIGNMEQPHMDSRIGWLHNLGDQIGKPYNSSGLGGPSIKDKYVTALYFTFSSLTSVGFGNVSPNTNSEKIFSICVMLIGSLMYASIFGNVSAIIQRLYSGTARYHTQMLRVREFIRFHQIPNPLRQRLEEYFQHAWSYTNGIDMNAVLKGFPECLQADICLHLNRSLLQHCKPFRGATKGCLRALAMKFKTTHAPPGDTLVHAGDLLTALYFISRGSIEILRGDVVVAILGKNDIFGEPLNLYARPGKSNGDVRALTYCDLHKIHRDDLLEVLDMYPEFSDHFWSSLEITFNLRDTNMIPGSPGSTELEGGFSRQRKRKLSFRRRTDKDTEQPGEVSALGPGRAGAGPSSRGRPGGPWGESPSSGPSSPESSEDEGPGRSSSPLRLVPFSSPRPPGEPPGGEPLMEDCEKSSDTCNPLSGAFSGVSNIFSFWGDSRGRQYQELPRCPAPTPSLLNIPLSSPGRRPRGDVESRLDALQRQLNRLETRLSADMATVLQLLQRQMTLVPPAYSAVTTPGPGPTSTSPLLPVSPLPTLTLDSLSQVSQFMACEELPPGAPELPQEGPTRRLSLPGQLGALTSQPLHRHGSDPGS
Summary of the method: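 Measured: FluxOR fluorescence after thallium stimulation in U2OS cells transduced with hERG by baculovirus. Compounds pre-incubated around 10 min; medium Opti-MEM with 2% FCS. AC50 from Hill equation.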

In the case of `C[C@@]12C(=O)OC(=O)[C@]1(C)[C@H]1CC[C@@H]2O1`, the activity change, negative = inhibition [1] is reported as -102% [at 17.2 µM] (active), the activity change, negative = inhibition [2] is reported as -99.7% [at 17.2 µM] (active) and the activity, negative = inhibition [3] is reported as -85.9% [at 17.2 µM] (active).
With `COC1=C(OC)C(=O)C(C/C=C(\C)CC/C=C(\C)CC/C=C(\C)CC/C=C(/C)CC/C=C(\C)CC/C=C(\C)CC/C=C(\C)CC/C=C(\C)CC/C=C(\C)CCC=C(C)C)=C(C)C1=O` the Potency [4] was “inactive”.
For `CC(/C=C1\SC(=S)N(CC(=O)O)C1=O)=C\c1ccccc1`, the outcome [5] was “inactive”, the outcome [6] was “inactive” and the outcome [7] was “inactive”. The outcome [8] was “inactive”, the Potency [9] was “inactive” and the outcome [10] was “inactive”. The outcome [11] was “inactive”.
In the case of `C[C@H]1CC2[C@@H]3CCC4=CC(=O)C=C[C@]4(C)[C@@]3(F)[C@@H](O)C[C@]2(C)[C@@]1(O)C(=O)CO` (stereo partly specified), the Potency [12] is reported as 10 µM (active), the Potency [13] is reported as “inactive” and the Potency [14] is reported as “inactive”. The outcome [15] was “inactive”, the Potency [16] was “inactive” and the Potency [17] was “inactive”. For the same molecule, the Potency [18] was “inactive”, the outcome [19] was “inactive” and the Potency [20] was “inactive”.
With `CN(CCOc1ccc(C[C@H](Nc2ccccc2C(=O)c2ccccc2)C(=O)O)cc1)c1ccccn1` the Potency [12] was 8.91 µM (active), the Potency [13] was “inactive” and the Potency [16] was “inactive”. For the same molecule, the Potency [17] was “inactive”, the outcome [19] was “inactive” and the Potency [20] was “inactive”.
